Assay results as given in the supplement of paper PMC10933113.
Counter-ions that a name gives are not always drawn. ± gives the uncertainty stated by the source.

Experiments:
THP-1 [1] = assay: CD54 surface expression induction over DMSO control (% over DMSO); higher = stronger dendritic cell activation; details: exposure time: 24 h
Description: (§1)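 hCLAT-like CD54 and CD86 surface expression on THP1 cells after 24 h exposure at a single concentration (highest non-cytotoxic concentration, or 100-200 µM if not cytotoxic). Flow cytometry (iQue) was run on 5,000 live cells.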

THP-1 [2] = assay: CD86 surface expression induction over DMSO control (% over DMSO); higher = stronger dendritic cell activation; details: exposure time: 24 h
Description: as §1

Compound | CD54 surface expression induction (THP-1 [1]) | CD86 surface expression induction (THP-1 [2])
c1ccc(CCNc2nc(-c3ccccc3)cs2)cc1 [Fanetizole] (200 µM) | -4.51 ± 4.3 | –
CC[C@@]1(O)C(=O)OCc2c1cc1n(c2=O)Cc2c-1nc1ccccc1c2/C=N/OC(C)(C)C [Gimatecan] (10 µM) | -15.7 ± 5 | –
CCCCCCCCCCCCO [1-Dodecanol] (100 µM) | 9.85 ± 8.8 | 21.8 ± 27
CCCCCCCCCCCCOCCO [2-(Dodecyloxy)ethanol] (200 µM) | 34.2 ± 20 | –
O=[N+]([O-])c1cc(N(CCO)CCO)ccc1NCCO (200 µM) | 3.92 ± 4.8 | –
COP(=O)(O)OP(=O)(O)OC [Dimethyl dihydrogen diphosphate] (200 µM) | -11.2 ± 2.4 | -3.42 ± 3.5
O=C(OCc1ccccc1)c1ccc(O)cc1 [Benzylparaben] (100 µM) | -6.45 ± 0.19 | –
CC(C)(C)OC(=O)c1ccc(O)cc1 [tert-Butyl 4-hydroxybenzoate] (100 µM) | 1.75 ± 0.96 | –
CC(C)(C)c1ccc(C(=O)CCCCl)cc1 [4'-Tert-butyl-4-chlorobutyrophenone] (100 µM) | -1.36 ± 1.9 | –
NC(=S)NC(N)=S [2,4-Dithiobiuret] (200 µM) | 15.9 ± 2.6 | –
COC(=O)Nc1nc2cc(Sc3ccccc3)ccc2[nH]1 [Fenbendazole] (100 µM) | -38.1 ± 4.2 | -18.1 ± 26
O=C(Oc1ccccc1)c1cccc(C(=O)Oc2ccccc2)c1 [Diphenyl isophthalate] (200 µM) | -2.76 ± 5 | –
COC(=O)Nc1nc2ccc(C(=O)C3CC3)cc2[nH]1 [Cyclobendazole] (100 µM) | -7.19 ± 4.8 | –
CCOc1ccc2nc3cc(N)ccc3c(N)c2c1 [Ethacridine lactate monohydrate] (200 µM) | -29.7 ± 6.5 | –
C=CCOC(=O)/C=C\C(=O)OCC=C [Diprop-2-en-1-yl (2Z)-but-2-enedioate] (203 µM) | -3.66 ± 5.6 | –
CC(O)C#CC(C)O (configuration not stated) [Hex-3-yne-2,5-diol] (10 µM) | 6.05 ± 3.8 | 0.05 ± 2.9
CC(C)NC(=O)c1ccc(C=O)cc1 [N-isopropyl-4-formylbenzamide] (100 µM) | -11.6 ± 1.7 | –
CCCCNC(=S)NCCCC [N,N'-Dibutylthiourea] (10 µM) | -6.77 ± 3.8 | –

Compound | CD54 surface expression induction (THP-1 [1]) | CD86 surface expression induction (THP-1 [2])
C#CCN(C)CCCOc1ccc(Cl)cc1Cl [Clorgyline hydrochloride] (100 µM) | -7.99 ± 0.71 | –
CCCCC1C(=O)N(c2ccccc2)N(c2ccc(O)cc2)C1=O (configuration not stated) [Oxyphenbutazone] (10 µM) | 2.37 ± 6.7 | 24.6 ± 15
Cc1c2ccccc2c(C)c2c1ccc1ccccc12 [7,12-Dimethylbenzanthracene] (10 µM) | -22 ± 12 | –
CC(C)c1ccc2cc(C(C)C)ccc2c1 [2,6-Diisopropylnaphthalene] (200 µM) | 10.1 ± 1.7 | –
Cc1ccc(O)c(-n2nc3ccccc3n2)c1 [2-(2H-Benzotriazol-2-yl)-4-methylphenol] (100 µM) | 3.46 ± 3.3 | –
CCN(CC)CCSC(=O)C(c1ccccc1)c1ccccc1 [Thiphenamil] (200 µM) | 99.2 ± 12 | –
O=c1cc(-c2ccccc2)oc2ccccc12 [Flavone] (200 µM) | 62.9 ± 14 | –
C/C=C/C=C/C=O [2,4-Hexadienal] (200 µM) | 9.31 ± 6.7 | 4.48 ± 7.5
CN(C)c1ccc(C(=C2C=CC(=[N+](C)C)C=C2)c2ccccc2)cc1 [Malachite green oxalate*] (10 µM) | 132 ± 20 | –
C=C(C)C(=O)Nc1ccc(Cl)c(Cl)c1 [Chloranocryl] (100 µM) | 0.25 ± 0.41 | –
O=c1n(CC2CO2)c(=O)n(CC2CO2)c(=O)n1CC1CO1 (configuration not stated) [Triglycidyl isocyanurate] (10 µM) | 4 ± 1.7 | –
CCOc1ccc2nc(S(N)(=O)=O)sc2c1 [Ethoxzolamide] (200 µM) | 3.81 ± 6 | –
CCN(CC)CCOc1ccc2c(c1)C(=O)c1cc(OCCN(CC)CC)ccc1-2 [Tilorone] (200 µM) | 79.8 ± 17 | –
CC(C)CC(NC(=O)OCC1c2ccccc2-c2ccccc21)C(=O)O (stereo in doubt) [N-(9-Fluorenylmethoxycarbonyl)-L-leucine] (100 µM) | -11.5 ± 0.49 | –
CC(C)=CCC/C(C)=C\CO [(2Z)-3,7-Dimethylocta-2,6-dien-1-ol] (200 µM) | -9.15 ± 2.5 | –
O=C1c2cccc(O)c2C(=O)c2c(O)cccc21 [Danthron] (100 µM) | 16.5 ± 0.49 | –
CCCCCCCCCCCCCCCC[N+](C)(C)Cc1ccccc1 [Benzylhexadecyldimethylammonium chloride] (10 µM) | 20.1 ± 7.5 | –
CCCCCCCCN [n-Octylamine] (100 µM) | -6.09 ± 0.05 | –
